Test [1] concerns the target Sphingosine kinase 1 (Homo sapiens) (UniProt Q9NYA1). The note with it: at 1 µM.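 Further: mean SPHK1 inhibition value reported from the GSK PKIS kinase panel screen.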
The target in test [2] is T1, Sphingosine kinase 2 (Homo sapiens) (UniProt Q9NRA0).
T1 sequence (whole entry): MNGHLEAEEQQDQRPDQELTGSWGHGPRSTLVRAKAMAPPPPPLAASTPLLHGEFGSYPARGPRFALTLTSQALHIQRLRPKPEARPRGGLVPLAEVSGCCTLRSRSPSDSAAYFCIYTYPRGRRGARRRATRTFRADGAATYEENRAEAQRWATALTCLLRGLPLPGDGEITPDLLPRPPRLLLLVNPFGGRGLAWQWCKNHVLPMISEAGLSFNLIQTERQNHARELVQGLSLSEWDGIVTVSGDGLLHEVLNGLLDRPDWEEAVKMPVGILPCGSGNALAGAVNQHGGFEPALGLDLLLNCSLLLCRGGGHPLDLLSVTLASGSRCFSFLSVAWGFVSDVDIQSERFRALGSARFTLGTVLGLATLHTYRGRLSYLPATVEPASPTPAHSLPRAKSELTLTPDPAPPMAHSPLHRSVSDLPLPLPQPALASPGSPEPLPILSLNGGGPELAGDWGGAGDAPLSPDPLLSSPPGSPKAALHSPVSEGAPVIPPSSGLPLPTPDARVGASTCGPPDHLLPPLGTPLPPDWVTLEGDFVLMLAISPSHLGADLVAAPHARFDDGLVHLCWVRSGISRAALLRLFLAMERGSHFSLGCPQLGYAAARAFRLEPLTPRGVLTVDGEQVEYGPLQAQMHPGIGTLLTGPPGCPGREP
To be noted: at 0.1 µM.

The target in test [3] is T1, Sphingosine kinase 2 (Homo sapiens). To be noted: at 1 µM.
In test [4] the target is Casein kinase II subunit alpha (Homo sapiens) (UniProt P68400). The note with it: at 0.1 µM.
For test [5] the target is unchanged. The note with it: at 1 µM.
The target of test [6] is T2, Inhibitor of nuclear factor kappa-B kinase subunit alpha (Homo sapiens) (UniProt O15111).
T2 sequence (whole entry): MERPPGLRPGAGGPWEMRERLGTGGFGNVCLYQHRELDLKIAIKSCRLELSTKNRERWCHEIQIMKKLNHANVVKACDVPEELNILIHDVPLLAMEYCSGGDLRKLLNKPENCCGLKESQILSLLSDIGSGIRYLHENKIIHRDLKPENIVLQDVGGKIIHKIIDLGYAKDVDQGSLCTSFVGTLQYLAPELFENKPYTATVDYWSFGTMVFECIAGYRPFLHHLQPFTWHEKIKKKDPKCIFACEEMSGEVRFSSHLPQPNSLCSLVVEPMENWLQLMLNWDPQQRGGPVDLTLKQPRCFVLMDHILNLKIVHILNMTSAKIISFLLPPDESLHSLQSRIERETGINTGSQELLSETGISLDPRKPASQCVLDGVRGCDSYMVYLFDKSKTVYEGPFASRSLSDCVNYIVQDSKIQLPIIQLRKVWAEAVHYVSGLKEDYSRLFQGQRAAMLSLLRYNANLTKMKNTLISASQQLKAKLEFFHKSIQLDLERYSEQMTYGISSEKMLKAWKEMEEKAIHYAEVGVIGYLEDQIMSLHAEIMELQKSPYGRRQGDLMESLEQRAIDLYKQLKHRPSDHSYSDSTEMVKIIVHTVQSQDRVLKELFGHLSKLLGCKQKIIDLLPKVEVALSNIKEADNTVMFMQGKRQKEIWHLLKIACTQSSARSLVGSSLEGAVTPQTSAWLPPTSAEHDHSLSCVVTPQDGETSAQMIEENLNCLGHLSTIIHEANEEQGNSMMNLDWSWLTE
The note with it: at 0.1 µM.

For test [7], the target named is T2, Inhibitor of nuclear factor kappa-B kinase subunit alpha (Homo sapiens). The note with it: at 1 µM.
The target of test [8] is T3, Inhibitor of nuclear factor kappa-B kinase subunit beta (Homo sapiens) (UniProt O14920).
T3 sequence (whole entry): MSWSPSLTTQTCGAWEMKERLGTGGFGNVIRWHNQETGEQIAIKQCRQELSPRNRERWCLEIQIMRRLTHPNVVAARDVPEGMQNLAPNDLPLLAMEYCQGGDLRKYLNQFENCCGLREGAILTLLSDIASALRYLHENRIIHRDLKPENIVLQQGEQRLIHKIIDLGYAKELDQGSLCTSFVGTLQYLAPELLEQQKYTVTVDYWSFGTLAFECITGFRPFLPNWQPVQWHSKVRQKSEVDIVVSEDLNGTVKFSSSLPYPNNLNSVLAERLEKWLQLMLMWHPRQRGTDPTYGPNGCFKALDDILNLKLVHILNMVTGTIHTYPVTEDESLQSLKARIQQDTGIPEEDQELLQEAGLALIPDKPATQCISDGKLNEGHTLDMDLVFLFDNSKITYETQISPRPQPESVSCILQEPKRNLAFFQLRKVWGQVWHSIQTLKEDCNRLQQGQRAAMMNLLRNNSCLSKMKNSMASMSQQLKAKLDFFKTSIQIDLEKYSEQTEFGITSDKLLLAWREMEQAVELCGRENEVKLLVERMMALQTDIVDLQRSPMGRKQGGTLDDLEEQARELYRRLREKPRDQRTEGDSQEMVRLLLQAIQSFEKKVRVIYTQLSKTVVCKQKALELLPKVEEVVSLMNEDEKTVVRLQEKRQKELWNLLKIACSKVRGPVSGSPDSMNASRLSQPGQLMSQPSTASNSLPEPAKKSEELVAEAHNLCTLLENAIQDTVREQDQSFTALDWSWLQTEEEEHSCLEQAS
The note with it: at 0.1 µM.

Test [9] has as its target T3, Inhibitor of nuclear factor kappa-B kinase subunit beta (Homo sapiens). The note with it: at 1 µM.
Test [10] deals with T4, Inhibitor of nuclear factor kappa-B kinase subunit epsilon (Homo sapiens) (UniProt Q14164).
T4 sequence (whole entry): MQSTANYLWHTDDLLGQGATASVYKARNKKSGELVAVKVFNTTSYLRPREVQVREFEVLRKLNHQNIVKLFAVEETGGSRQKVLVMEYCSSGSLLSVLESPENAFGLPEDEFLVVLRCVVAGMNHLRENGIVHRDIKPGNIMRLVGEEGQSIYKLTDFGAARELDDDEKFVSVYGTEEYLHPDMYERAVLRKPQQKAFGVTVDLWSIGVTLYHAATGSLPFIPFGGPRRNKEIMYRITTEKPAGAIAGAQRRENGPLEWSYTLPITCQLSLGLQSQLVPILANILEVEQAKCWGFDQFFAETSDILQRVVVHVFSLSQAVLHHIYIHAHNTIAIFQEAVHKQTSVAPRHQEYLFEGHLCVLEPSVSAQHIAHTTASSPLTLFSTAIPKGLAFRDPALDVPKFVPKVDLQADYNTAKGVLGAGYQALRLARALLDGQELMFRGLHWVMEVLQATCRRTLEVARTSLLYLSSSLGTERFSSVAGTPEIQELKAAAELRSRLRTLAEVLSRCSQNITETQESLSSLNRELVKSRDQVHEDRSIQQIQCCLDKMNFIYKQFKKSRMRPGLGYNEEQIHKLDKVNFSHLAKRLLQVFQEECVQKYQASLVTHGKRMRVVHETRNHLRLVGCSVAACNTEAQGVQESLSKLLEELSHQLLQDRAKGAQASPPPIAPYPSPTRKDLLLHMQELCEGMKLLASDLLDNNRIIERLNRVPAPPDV
The note with it: at 0.1 µM.

The values below come from ChEMBL document CHEMBL1961873, “Compounds: GSK PKIS; Assays: Nanosyn kinase panel” (2012).

For orientation: inhibition means the drop in the measured response relative to a control, in per cent.

Chain of Casein kinase II subunit alpha (Homo sapiens) (P68400 whole entry, looked up): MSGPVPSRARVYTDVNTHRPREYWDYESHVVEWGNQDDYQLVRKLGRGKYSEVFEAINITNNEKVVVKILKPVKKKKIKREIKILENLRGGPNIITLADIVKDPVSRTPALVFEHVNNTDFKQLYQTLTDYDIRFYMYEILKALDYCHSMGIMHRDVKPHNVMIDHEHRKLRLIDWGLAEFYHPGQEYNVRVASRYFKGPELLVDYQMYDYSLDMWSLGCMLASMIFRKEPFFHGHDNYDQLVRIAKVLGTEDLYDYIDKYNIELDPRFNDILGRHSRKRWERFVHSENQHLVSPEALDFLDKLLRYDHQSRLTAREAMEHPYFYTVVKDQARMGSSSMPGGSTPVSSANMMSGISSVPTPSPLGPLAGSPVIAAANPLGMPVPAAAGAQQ
Chain of Sphingosine kinase 1 (Homo sapiens) (Q9NYA1 whole entry): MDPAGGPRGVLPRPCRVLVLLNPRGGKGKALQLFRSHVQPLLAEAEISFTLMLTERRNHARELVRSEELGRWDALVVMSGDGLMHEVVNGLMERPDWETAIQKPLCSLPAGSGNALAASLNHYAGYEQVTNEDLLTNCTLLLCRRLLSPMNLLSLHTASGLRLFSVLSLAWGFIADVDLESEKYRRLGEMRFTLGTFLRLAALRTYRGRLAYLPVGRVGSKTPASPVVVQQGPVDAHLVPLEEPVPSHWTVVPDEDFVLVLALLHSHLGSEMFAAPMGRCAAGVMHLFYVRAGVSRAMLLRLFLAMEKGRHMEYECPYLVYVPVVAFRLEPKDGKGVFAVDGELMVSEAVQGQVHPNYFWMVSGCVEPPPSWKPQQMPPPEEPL

As to `CS(=O)(=O)CCNCc1nc(-c2ccc3ncnc(Nc4ccc(OCc5cccc(C(F)(F)F)c5)cc4)c3c2)cs1`, the inhibition is 1.3% in test [1]; 0.09% in test [2]; -0.46% in test [3]; -0.05% in [4]; 1.3% in [5]; -2.52% in [6]. Also, the inhibition in test [7] was -0.52%; in test [8] it was 3.26%; in test [9] it was 1.84%; in test [10] it was -0.33%.

For `CN(C)CCCn1c(-c2nonc2N)nc2cnccc21`, the inhibition in [1] is -0.88%; in test [2], 0.92%; in [3], 0.09%; in test [4], 1.4%; in test [5] it was -1.56%; in test [6], 5.57%. In addition, the inhibition in test [7] worked out at 4.33%; in [8], 6.47%; in test [9] it was 4.26%; in test [10], 4.73%.

For `COC(=O)Nc1nc2cc(Oc3ccc(NC(=O)Nc4cccc(Br)c4)cc3)ccc2[nH]1`, the inhibition in [1] was -3.97%; in test [2], 0.52%; in test [3], 1.73%; in test [4], 2.56%; in test [5], 2.62%; in [6], 7.56%. For the same molecule, the inhibition was 7.22% in test [7], 5.61% in test [8], 7.62% in [9] and 4.82% in test [10].

Consider `COc1cccc(-n2nc(C)c3c(N/N=C(\C)c4ccncc4)ncnc32)c1`, for which the inhibition in [1] was 2.22%; in test [2] it was 0.03%; in test [3] it was 0%; in test [4] it was 2.16%; in [5], 6.88%; in [6] it was 1.96%. For the same molecule, the inhibition in test [7] is -2.68%; in [8] it was 1.3%; in test [9], 1.94%; in test [10], -1.8%.

Take `O=C(Nc1ccc(Oc2ccc3[nH]c(NC(=O)c4ccco4)nc3c2)cc1)Nc1cc(C(F)(F)F)ccc1F`: the inhibition in test [1] is 6.73%; in test [2], 0.7%; in test [3], -0.32%; in test [4], 0.08%; in test [5], -0.44%; in test [6], 0.68%. Also, the inhibition was 5.25% in [7], -0.61% in [8], -1.89% in test [9] and -0.79% in [10].

`Cc1ccc(O)cc1Nc1ccnc2ccc(S(C)(=O)=O)cc12`: the inhibition in [1] was -1.32%; in test [2], 1.04%; in test [3] it was 1.77%; in [4], 3.63%; in [5], 8.35%; in test [6], 5.42%. Moreover, the inhibition is 9.92% in test [7], 6.57% in [8], 8.43% in test [9] and 6.64% in [10].

Take `Cc1ccc2c(c1)/C(=N/Nc1ccc(S(N)(=O)=O)cc1)C(=O)N2`: the inhibition in test [1] was 0.07%; in [2] it was 0.19%; in test [3] it was 0.62%; in [4], -2.8%; in [5], -4.47%; in [6], 8.72%. Moreover, the inhibition in [7] is 4.99%; in test [8], 1.92%; in test [9], 1.12%; in [10], -5.56%.

As to `NC(=O)c1sc(-n2cnc3ccccc32)cc1OCc1ccccc1Br`, the inhibition was -0.07% in test [1]; 1.77% in test [2]; 0% in [3]; 5.03% in test [4]; 5.76% in test [5]; 4.61% in [6]. For the same molecule, the inhibition was 7.53% in [7], 4.02% in test [8], 5.66% in test [9] and 8.4% in [10].

Consider `CCn1c(-c2nonc2N)nc2ccc(F)cc21`, for which the inhibition was 0.48% in [1]; 3.46% in test [2]; -5.33% in [3]; 4.71% in test [4]; 8.79% in test [5]; 4% in test [6]. For the same molecule, the inhibition in test [7] was found to be 6.96%; in [8], 7.24%; in test [9], 8.68%; in test [10], 8.59%.

Consider `NS(=O)(=O)c1ccc(-c2cc3ccncc3cc2OCc2ccccc2)cc1`, for which the inhibition was -2.02% in test [1]; -0.23% in [2]; 1% in [3]; 5.15% in test [4]; 12.6% in test [5]; 0.99% in test [6]. For the same molecule, the inhibition worked out at 8.71% in [7], 8.26% in test [8], 21.9% in test [9] and 5.72% in [10].
